NPC1 prom act = NPC1 promoter activation; Huh7 NPC1 promoter luciferase reporter, 24 h; Potency, µM (series often up to 9.22 µM), for the others: at the top dose activation, hits mostly activators; actives 2.4% (n = 320,000); further: % of control where 0% means no effect; nearly all actives have a fitted effect of over 60% in size
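Luminescence read-out of NPC1 promoter-driven luciferase in stably transfected Huh7 cells; compounds delivered in DMSO and left 24 h at 37C, 5% CO2, qHTS titration format.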
Rab9 prom act = Rab9 promoter activation; Huh7 Rab9 promoter-luciferase reporter, luminescence, 24 h; Potency, µM (highest dose often 9.22 µM), inactives show at the top dose activation, negative = inhibition, most hits filed as activators; actives 2.8% (n = 320,000); AID 485297; further: % of control where 0% means no effect; nearly all actives have a fitted effect of over 60% in size
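Luminescence read-out: Huh7 cells stably expressing Rab9-luciferase, treated 24 h with compound at 37 °C, then lysed with luciferase reagent for 10 min at ambient before reading.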
KinaseGlo FLuc = blocks Kinase-Glo luciferase, a counter-screen artifact. Q27757. Kinase-Glo luciferase, ATP luminescence, 8 min. Potency, µM (highest dose often 38.3 µM), inactives show at the top dose activity change, negative = inhibition, hits mostly inhibitors. actives 0.28% (n = 200,000); further: on the % scale 0 is the no-effect control and ±100 the full control effect; nearly all actives have a fitted effect of over 60% in size
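Luminescence was the read-out, taken after 8-minute incubation at ambient temperature. Luciferase turned over luciferin with 10 uM ATP in imidazole pH 7.2 buffer containing KCl, MgCl2, Tween 20 and BSA.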
ELG1 genotox = induces genotoxicity in HEK293T cells with luciferase-tagged ELG1. actives 1.3% (n = 330,000). HEK293T ELG1-luciferase reporter, luminescence, 16 h. AID 504466. Potency, µM (series often up to 46 µM), inactives show at the highest dose activity change, positive = activation, usual class: activators; further: % of control where 0% means no effect; nearly all actives have a fitted effect of over 60% in size
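Screening used a luciferase reporter fused to human ELG1 in HEK293T cells. Luminescence was read on a CCD plate imager after 16 hr exposure and 30 min ONE-Glo incubation.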
FLuc counter = firefly luciferase modulation, counter-screen for miR-21 project; actives 6.9% (n = 360,000); purified FLuc, Km substrates, luminescence inhibition; Potency, µM (titrated, usually from 57.5 µM), for inactives: top-dose activity change, negative = inhibition, usual class: inhibitors; P08659;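 further: plate controls were vehicle for no effect and reference inhibitor for full effect; nearly all actives have a fitted effect of over 55% in size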
Target sequence (P08659 whole entry, looked up): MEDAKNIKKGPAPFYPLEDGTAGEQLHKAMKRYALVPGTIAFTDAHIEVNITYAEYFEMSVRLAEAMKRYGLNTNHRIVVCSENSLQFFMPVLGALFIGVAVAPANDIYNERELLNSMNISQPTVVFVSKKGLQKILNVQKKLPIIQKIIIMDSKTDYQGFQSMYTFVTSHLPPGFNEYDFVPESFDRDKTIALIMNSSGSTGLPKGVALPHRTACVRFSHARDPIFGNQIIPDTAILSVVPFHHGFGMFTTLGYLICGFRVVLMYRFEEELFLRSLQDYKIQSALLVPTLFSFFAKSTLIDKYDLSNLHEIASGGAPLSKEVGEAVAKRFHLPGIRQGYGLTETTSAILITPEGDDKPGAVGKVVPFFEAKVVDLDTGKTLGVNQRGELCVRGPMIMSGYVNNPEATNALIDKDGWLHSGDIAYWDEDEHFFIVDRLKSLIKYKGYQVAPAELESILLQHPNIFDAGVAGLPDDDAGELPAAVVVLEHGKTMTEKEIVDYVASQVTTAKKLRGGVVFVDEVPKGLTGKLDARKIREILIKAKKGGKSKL
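Biochemical qHTS of compounds, final roughly 60 µM downward over six points, against 10 nM purified firefly luciferase using Km concentrations of substrates (10 uM D-luciferin, 10 uM ATP) in Tris acetate pH 7.5 buffer; luminescence output.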
SMN2 splice up = increases expression of the SMN2 splice variant; HEK293 SMN2-luciferase splicing reporter, luminescence, 30-36 h; Potency, µM (highest dose often 46.1 µM), inactives show at the top dose activity change, positive = activation, usual class: activators; actives 2.8% (n = 210,000); AID 1458; further: % of control where 0% means no effect; nearly all actives have a fitted effect of over 55% in size
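HEK293 cells carry an SMN2 minigene-luciferase reporter in which exon 7 inclusion puts luciferase in frame. Cells were seeded at 2000 cells/well, attached for 10-12 hours, then exposed to compounds for 30-36 hours at 37C before ONE-Glo luminescence.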
Numbers without * were called inactive; u = inconclusive; x = no result given; [ ] = another dose, or the depositor's remark. In the library only some 7.5% were active in any assay of this set; here they are far more common. The call rests on the fitted dose curve; in most records, active means well fitted curve in the direction sought with a large enough effect; inconclusive means small, poorly fitted or top-dose-only effect, or another doubt; inactive means no such curve, though single readings can be large; an effect the other way counts as inactive or inconclusive. Potency means the concentration at half of the fitted maximal effect.

SMILES	NPC1 prom act	Rab9 prom act	KinaseGlo FLuc	ELG1 genotox	FLuc counter	SMN2 splice up
CC(=O)Nc1cccc(-c2nc3ccccc3[nH]2)c1	6.2%	22.6%	-29.4%	3.8%	u	-34.2%
Fc1ccc(N2CCN(c3ncnc4[nH]ncc34)CC2)cc1	x	x	x	x	-0.2%	x
CCN(CC)c1ccc(/C=N/NC(=O)OC(C)(C)C)cc1	u	2.82µM*	x	u	10.7µM*	x
CCC(=O)Nc1cccc(C2=NOC3(C2)C[C@@H](C(N)=O)N(C(=O)COc2ccc(Cl)cc2)C3)c1 (stereo partly drawn)	-4.7%	-4.2%	x	3.2%	-3.9%	x
O=C(CSc1nnnn1C1CC2C=CC1C2)Nc1ccc(C(=O)O)cc1 (stereo not drawn)	-4.9%	3.0%	x	1.8%	-1.4%	x
Cc1ccc(S(=O)(=O)Nc2cc3c(cc2C)n(C)c(=O)c(=O)n3C)cc1	x	x	x	x	1.8%	x
COc1ccc(C2=C/C(=C\c3cccc(OC(C)=O)c3)C(=O)O2)cc1	0.4%	2.0%	-6.4%	1.8%	23.9µM*	u
c1ccc(OCCOc2ncnc3sccc23)cc1	25.5%	2.82µM*	-6.5%	16.4µM*	u	u
Cc1csc(SCCN2C(=O)c3ccccc3C2=O)n1	u	u	9.6%	u	13.5µM*	7.9%
COc1ccccc1-c1nnc(NC(=O)C(C)C)s1	u	11.9%	-0.7%	19.0%	u	19.4%
CCOc1ccc(CNC(=O)c2cc3cc(S(=O)(=O)N4CCCCC4)ccc3n2C)cc1	x	x	x	x	4.7%	x
COc1ccsc1C(=O)NCCN1CCOCC1	0.5%	2.2%	x	-4.0%	5.6%	x
O=C(CNC(=S)NC(=O)c1ccco1)c1ccccc1	u	23.0%	-6.8%	16.3%	12µM*	1.7%
CC(C)c1ccc(/C=C/C2=NNC(=O)CC2)cc1	-17.5%	u	-4.3%	u	5.36µM*	10µM*
O=[N+]([O-])c1cncc([N+](=O)[O-])c1Nc1cccc(O)c1	8.2%	11.8%	x	-6.6%	-1.4%	x
Cc1cc(NC(=O)C2CCN(S(=O)(=O)c3cccc4nsnc34)CC2)ccc1Br	x	x	x	x	-1.3%	-20.1%
Cc1ccc2onc(CNC(=O)N3CCN(c4cccc(C)c4C)CC3)c2c1	x	x	x	x	-10.6%	x
N#Cc1ccccc1Cn1c(=O)n(CCCCC(=O)NCc2ccc3c(c2)OCO3)c(=O)c2ccccc21	x	x	x	x	-7.4%	0.6%
COc1ccc(Nc2nc3ccc(OC)cc3s2)cc1	u	2.24µM*	2.2%	u	10.7µM*	12.6µM*
Cc1ccc(OCC(=O)NC(=S)Nc2ccccn2)c(Br)c1	1.58µM*	2.82µM*	x	0.13µM*	0.19µM*	x
CCc1ccc(C(=O)NNC(=O)c2cccc(N3C(=O)CCC3=O)c2)cc1	-2.4%	-2.4%	x	4.3%	10.7µM*	x
COc1cc(CNc2ccc(N3CCCC3)cc2)ccc1OCc1ccccc1	16.3%	18.9%	-1.7%	u	6.01µM*	59.1%
CCOc1ccccc1-c1cc(C(=O)N/N=C/c2ccc3c(c2)OCO3)c2ccccc2n1	0.6%	1.9%	-2.8%	2.3%	-15.8%	28.7%
COc1cc(C2Nc3cccc4cccc(c34)N2)cc(OC)c1OC(C)=O	-2.3%	1.5%	-6.9%	4.8%	16.9µM*	3.6%
O=C1N=C(c2ccccc2)S/C1=C\c1cccs1	23.9%	18.6%	-12.5%	u	3.79µM*	2.8%
